PubChem BioAssay AID602350 (Broad Institute, 2012)
Potency and affinity values are given separately. The source made the active and inactive calls.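 Rule for the calls: active = absorbance falls by 30% or more versus neutral controls, with a potency fitted within twice the top valid dose; inconclusive = no clear call, values can overlap the other calls; inactive = change opposite to expected direction, plus the rest.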

target: Protein disulfide-isomerase (Homo sapiens) (UniProt P07237); experiment: inhibition of PDI-driven insulin aggregation – biochemical, turbidity, absorbance, cherry-picked samples, dose response (AID 602350); conditions: recombinant PDI insulin aggregation, absorbance 650 nm, 90 min; series mostly up to 19.5 µM
Sequence (P07237 whole entry, looked up): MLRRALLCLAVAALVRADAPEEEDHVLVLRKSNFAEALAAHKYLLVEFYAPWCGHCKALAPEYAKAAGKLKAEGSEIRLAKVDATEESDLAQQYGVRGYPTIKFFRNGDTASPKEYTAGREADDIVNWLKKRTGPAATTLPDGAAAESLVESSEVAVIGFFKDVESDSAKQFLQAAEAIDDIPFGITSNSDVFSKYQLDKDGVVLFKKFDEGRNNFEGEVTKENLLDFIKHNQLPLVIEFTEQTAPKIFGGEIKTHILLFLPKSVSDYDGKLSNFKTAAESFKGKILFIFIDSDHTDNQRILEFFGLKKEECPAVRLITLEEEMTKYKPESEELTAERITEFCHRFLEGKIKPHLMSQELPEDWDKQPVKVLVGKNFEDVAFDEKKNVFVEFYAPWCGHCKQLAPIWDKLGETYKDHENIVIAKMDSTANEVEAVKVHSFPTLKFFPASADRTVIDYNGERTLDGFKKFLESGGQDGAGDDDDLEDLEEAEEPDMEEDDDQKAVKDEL

outcome, inactive:
CC1(C(=O)Nc2ccc3c(c2)OCCO3)CCN1C(=O)C1(c2ccc(Cl)cc2)CC1 (centres undefined)
FC(F)(F)c1cccc(NC(=S)NCc2ccccn2)c1
Cc1ccc(-c2cc(C(=O)NNC(=O)c3csc(N4CCOCC4)n3)c3ccccc3n2)cc1
O=C(NCc1ccccn1)Nc1cccc(Cl)c1
O=C(NC(=S)Nc1cccc(NC(=O)c2ccccc2)c1)c1cccc([N+](=O)[O-])c1
O=C1/C(=C\c2ccc(O)cc2)CCC1CNc1ccc(Cl)cc1 (centres undefined)
CC(=O)NC1(c2nnnn2CCOC(=O)Nc2ccc(Cl)cc2)CCCCC1
O=C(Cc1ccccc1)Nc1cccc(C(=O)N/N=C/c2ccco2)c1
CCc1nc2ccc(C(=O)N(CC)CC(=O)Nc3c(F)cccc3F)cc2nc1CC
CCOC(=O)C1(CCOc2ccccc2)CCN(Cc2ccccc2O)CC1
CCOc1ccc(NC(=O)CCc2nnc3ccc(N4CCN(C)CC4)nn23)cc1
CCCCC(=O)OC1CCC2C3CCc4cc(O)ccc4C3CCC12C (centres undefined)
S=C(NCCc1ccccc1)Nc1ccccn1
CCc1ccc(NC(=O)Nc2ccncc2)cc1
C[C@]12CC[C@@H]3c4ccc(O)cc4C(=O)C[C@H]3[C@@H]1CC[C@@H]2O
O=C(O)c1ccccc1Cc1ccc(F)c2ccccc12
O=C(Nc1ccc(Br)cc1F)c1cccnc1
CN1CCN(Cc2nc3ccccc3c(=O)n2Cc2nc(-c3ccc4ccccc4c3)cs2)CC1
CC1(C(=O)N2CCCCC2)CCN1C(=O)Cc1ccc(-c2ccccc2)cc1 (centres undefined)
COC(=O)c1ccc(NC(=S)NCCc2cccc(C)c2)cc1
CC(OC(=O)c1cccc(S(=O)(=O)N(C)C)c1)C(=O)NCC(=O)Nc1ccc(F)c(F)c1F (centres undefined)
Cc1noc(C)c1S(=O)(=O)Nc1ccc2c(c1)CC(=O)N([C@H](C)CO)C[C@@H](C)[C@H](CN(C)S(=O)(=O)c1ccc(F)cc1)O2
CC(=O)OCC(=O)NCc1ccc2c(c1)OCO2
CCOc1c(Cl)cc(CNC(C)(C)CC(C)(C)C)cc1OC
